Sampled rows, rich in hits. Any-hit rate of the full collection: about 4.5%.
Caspase-1 inhib: allosteric or competitive inhibitors of human caspase-1. Caspase-1 enzyme, Ac-WEHD-AFC fluorogenic rate. actives 0.03% (n = 75,000). Potency, µM (series often up to 57.5 µM), for inactives: at the highest dose activity change, negative = inhibition, usual class: inhibitors;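 note: plate controls were vehicle for no effect and no substrate for full effect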
ERK AVP inh: vasopressin-driven ERK pathway inhibition | HEK293-V1b, vasopressin-stimulated pERK AlphaScreen | Potency, µM (titrated, usually from 57.5 µM), for inactives: at the top dose activity, negative = inhibition, usual class: inhibitors | actives 0.99% (n = 72,000) | AID 995; note: % is set by controls: 0 for no effect and ±100 for the full control effect; nearly all actives have a fitted effect of over 55% in size
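qHTS, compounds titrated on V1b-expressing HEK293 cells. Preincubation 30 min at 37C, vasopressin 25 nM for 5 min, lysis 10 min, bead incubation 5 hr at room temperature.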
GBA activity: modulators of human glucocerebrosidase. Potency, µM. purified enzyme, resorufin glucoside fluorescence (screen aimed at inhibitors), 20 min. actives 1.1% (n = 48,000); in the data active = potency below about 15 µM; inconclusive = mostly about 16 µM to 33 µM;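 note: the screen sought inhibitors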
Target sequence (P04062 whole entry, looked up): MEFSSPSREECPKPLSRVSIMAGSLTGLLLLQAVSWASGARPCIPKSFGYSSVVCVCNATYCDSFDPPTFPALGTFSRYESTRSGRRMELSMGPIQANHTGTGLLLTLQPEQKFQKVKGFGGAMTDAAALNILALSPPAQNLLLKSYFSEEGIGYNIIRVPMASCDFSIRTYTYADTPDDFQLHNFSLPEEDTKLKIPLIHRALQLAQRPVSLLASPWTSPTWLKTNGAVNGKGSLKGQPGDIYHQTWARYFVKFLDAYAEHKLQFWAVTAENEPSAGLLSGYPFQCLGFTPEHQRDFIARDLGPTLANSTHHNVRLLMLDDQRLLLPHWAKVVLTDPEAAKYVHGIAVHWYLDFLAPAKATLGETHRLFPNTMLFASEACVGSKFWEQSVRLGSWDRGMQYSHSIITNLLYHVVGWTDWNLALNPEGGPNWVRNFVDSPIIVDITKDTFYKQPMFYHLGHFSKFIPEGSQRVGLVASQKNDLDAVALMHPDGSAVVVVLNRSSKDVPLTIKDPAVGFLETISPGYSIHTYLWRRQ
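Wild-type enzyme at 0.2 nM final in 50mM citric acid/KH2PO4, 10mM sodium taurocholate, 0.01% tween-20, pH 5.9, with resorufin beta-D-glucopyranoside at 30 uM final. Compounds titrated, 20 min at RT, red fluorescence read; AC50 from titration.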
TSHR agonist: agonists of human thyroid stimulating hormone receptor; P16473; HEK293-CNG-TSHR cells (CNG channel as cAMP sensor), membrane potential dye, cAMP; Potency, µM (doses to about 57.1 µM), without a hit: top-dose activation, usual class: activators; actives 0.48% (n = 73,000); active = well fitted activation curve with a large enough effect in the main read-out, with a control signal flat, not every such curve was filed as active; inconclusive = small, poorly fitted or top-dose-only effect, or a change in a side signal; inactive = no such curve, though single readings can be large or run the other way; % of control where 0% means no effect;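 note: the control signal comes from parental cells without the receptor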
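HEK 293 cells stably expressing TSHR and a modified CNG channel, with CNG-only parental cells as counterscreen, were preloaded 60 min at room temperature with membrane potential dye containing 100 uM RO 20-1724. Compound exposure was 30 min, and depolarization was read as fluorescence at 590 nm.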
HEK293 cAMP cs: raises cAMP in parental HEK293 cells, TSHR agonist counter-screen; parental HEK293 CNG cAMP sensor, membrane potential fluorescence; AID 938; actives 2.5% (n = 73,000); Potency, µM (titrated, usually from 57.1 µM), without a hit: top-dose activation, usual class: activators; note: % of control where 0% means no effect; nearly all actives have a fitted effect of over 55% in size
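Parental HEK 293 cells stably expressing a modified CNG channel (no TSHR) report cAMP rise as membrane depolarization. Membrane potential dye with 100 uM RO 20-1724 was loaded for 60 min at room temperature, then compound added for 30 min; fluorescence read at 590 nm.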
Caspase-7 inhib: caspase-7 (human) inhibition, allosteric or competitive; Potency, µM (highest dose often 57.5 µM), for inactives: at the highest dose activity change, negative = inhibition, most hits filed as inhibitors; recombinant caspase-7, Ac-DEVD-AFC fluorescence rate; actives 0.02% (n = 75,000); AID 889; P55210; active = well fitted inhibition curve with a large enough effect in the main read-out, with a control signal flat, not every such curve was filed as active; inconclusive = small, poorly fitted or top-dose-only effect, or a change in a side signal; note: % of control where 0% means no effect
* hit, by the source's call; i = inactive; ? = inconclusive; . = no result given; [ ] = remark or other dose. Unless noted, calls come from the whole dose curve; as a rule, active = well fitted curve in the direction sought with a large enough effect; inconclusive = small, poorly fitted or top-dose-only effect, or another doubt; inactive = no such curve, though single readings can be large; an effect the other way counts as inactive or inconclusive. Potency is the fitted concentration of half-maximal effect.

SMILES	Caspase-1 inhib	ERK AVP inh	GBA activity	TSHR agonist	HEK293 cAMP cs	Caspase-7 inhib
N#C/C(=C\c1ccc(O)c(O)c1)C(=O)OCCc1cccs1	-2.9%	-12.7%	.	-3.8%	-14.8%	-12.9%
C[C@](N)(C(=O)O)c1ccc(-c2nn[nH]n2)cc1	-9.9%	-29.4%	.	3.1%	-2.0%	-1.2%
COC(=O)C1=C(C)NC(C)=C(C(=O)OC(C)C)[C@H]1c1cccc2nonc12	-1.0%[25.7 µM]	1.6%[25.7 µM]	.	-12.9%[25.6 µM]	-3.2%[25.6 µM]	-1.8%[25.7 µM]
COc1cc(C2N(c3ccccc3)CCN2c2ccccc2)cc(OC)c1OC	-2.5%	-3.0%	.	3.16µM*	28.8%	1.3%
CC(C)NC(=O)N1CCCC2(CCN(C(=O)c3ccncc3)CC2)C1	1.4%	8.0%	.	0.8%	16.9%	-0.2%
O=C1c2ccccc2C(=O)c2c1ccc(N1C(=O)c3ccccc3C1=O)c2-c1c(N2C(=O)c3ccccc3C2=O)ccc2c1C(=O)c1ccccc1C2=O	.	.	.	1.4%[11.4 µM]	-10.2%[11.4 µM]	.
CC(=O)c1cc(-c2ccccc2)n(CC(=O)NCc2cccs2)c1C	-1.2%	7.1%	>76.9	?	15.8µM*	0.2%
CCc1cccc(NC(=O)CN2C(=O)NC3(CCCCCCC3)C2=O)c1	0.4%	9.7%	>76.9	12.6µM*	14.0%	-0.3%
O=C(Nc1cc(C(F)(F)F)ccc1N1CCOCC1)C1Cc2ccccc2CN1C(=O)c1ccco1 (stereo not given)	-7.0%	-9.3%	>76.9	?	1.26µM*	-19.6%
CC(C)Cn1c(N)c(C(=O)CSc2ccc3c(c2)OCCO3)c(=O)n(C)c1=O	0.1%	2µM*	>76.9	?	?	-3.9%
N#CC1=C(N)C(C#N)(C#N)[C@H](c2ccncc2)[C@H]2CC3(CC=C12)OCCO3	-11.5%	-3.6%	>76.9	2.8%	0.9%	-7.3%
CCCC/C=C/C(NC(=O)c1ccc(C(=O)OC)cc1)c1ccccc1 (stereo not given)	-2.5%	34.2%	.	?	25.1µM*	-2.3%
CSc1nc(N)c2ncn([C@@H]3O[C@@H](COP(=O)(O)OP(=O)(O)O)[C@@H](O)[C@H]3O)c2n1	1.1%	-7.2%	.	5.3%	-8.9%	1.0%
O=C(Nc1cc(C(F)(F)F)ccc1N1CCCCC1)c1ccco1	0.2%	9.7%	?	?	?	0.1%
N#Cc1cccc(-n2nnnc2-c2ccc3c(c2)OCO3)c1	-2.7%	2.8%	>76.9	-0.6%	4.9%	2.1%
COc1cccc(OC)c1OCCNC[C@@H]1COc2ccccc2O1	-1.2%	?	.	?	31.6µM*	4.4%
Cc1cc(C(=O)CSc2nc3ccccc3o2)c(C)n1C1CC1	-7.0%	15.0%	13.5*	?	15.8µM*	-2.7%
Cc1ccc(N(CC(=O)NC2CCCCCC2)S(=O)(=O)c2c(C)nn(C)c2C)cc1	1.7%	9.0%	14.6*	10.5%	22.3%	-0.3%
COc1ccc(NC(=O)c2cc(-c3ccc(O)cc3)on2)cc1OC	2.3%	-11.0%	.	4.1%	6.3%	0.6%
CC1(C)Cc2ccccc2-c2nnc(SCc3ccc(C#N)cc3)n21	0.8%	4.3%	>76.9	?	25.1µM*	-1.2%
COC(=O)[C@@]1(Cc2ccc(OC)cc2)[C@H]2c3cc(C(=O)N(C)C)n(Cc4ccsc4Br)c3C[C@H]2CN1C(=O)c1ccccc1	-4.5%	0.4%	.	?	6.31µM*	-2.2%
CC(=O)NC(CCS(C)(=O)=O)C(=O)Nc1cccc(C)c1 (stereo not given)	-2.6%	.	.	?	3.16µM*	0.7%
COC(=O)C1C(=O)c2c([nH]c(C(=O)OC3CCCC3C)c2C)CC1C (stereo not given)	-3.8%	31.6µM*	.	.	9.0%	-2.1%
CCCC(c1nnnn1Cc1cccs1)N1CCN(C2CCCC2)CC1 (stereo not given)	-11.4%	2.8%	>76.9	?	?	0.1%
CO[C@H]1COC(=O)[C@H]2CCCN2C(=O)C/C=C\[C@@H](C)[C@H](OC)COC(=O)[C@@H](OCc2ccccc2)/C=C\[C@@H]1C	1.3%[11.5 µM]	-15.4%[11.5 µM]	.	-4.1%[11.4 µM]	5.9%[11.4 µM]	-1.3%[11.5 µM]
N#CC(C#N)=CNCCN1CCN(C=C(C#N)C#N)CC1	-3.9%[11.5 µM]	20.1%[11.5 µM]	.	-0.5%[11.4 µM]	-2.7%[11.4 µM]	-1.8%[11.5 µM]
N=C(N)CCNC(=O)[C@@H]1CCC(N)=N1	-1.8%[11.5 µM]	-3.4%[11.5 µM]	.	1.1%[11.4 µM]	6.5%[11.4 µM]	0.4%[11.5 µM]
COC(=O)[C@@]1(Cc2ccc(OC)cc2)[C@H]2c3cc(C(=O)N(C)C)n(Cc4ccc(C)o4)c3C[C@H]2CN1C(=O)c1ccccc1	-0.5%	17.9%	.	?	15.8µM*	-4.5%

Bioassay records (PubChem)
